Experimental data published in PubChem BioAssay (Tox21).
Inconclusive results are not listed. Where a call stands in place of a potency, no number is given. The source made the active and inactive calls. Calls follow the shape of the dose curve; as a rule, active = well fitted inhibition curve with a large enough effect in the signal ratio in the repeat runs (not every such curve was filed as active); inconclusive = weak or mixed curves, or effect the other way; inactive = no such curve, though single readings can be large or run the other way; the % refers to the signal ratio.

molecular target: Glucocorticoid receptor (Homo sapiens) (UniProt P04150); test: qHTS assay to identify small molecule antagonists of the glucocorticoid receptor (GR) signaling pathway (AID 720692); conditions: GR-bla HeLa, beta-lactamase FRET ratio, dexamethasone-stimulated, 18 h; series mostly up to 58.5 µM
Sequence (P04150 whole entry, looked up): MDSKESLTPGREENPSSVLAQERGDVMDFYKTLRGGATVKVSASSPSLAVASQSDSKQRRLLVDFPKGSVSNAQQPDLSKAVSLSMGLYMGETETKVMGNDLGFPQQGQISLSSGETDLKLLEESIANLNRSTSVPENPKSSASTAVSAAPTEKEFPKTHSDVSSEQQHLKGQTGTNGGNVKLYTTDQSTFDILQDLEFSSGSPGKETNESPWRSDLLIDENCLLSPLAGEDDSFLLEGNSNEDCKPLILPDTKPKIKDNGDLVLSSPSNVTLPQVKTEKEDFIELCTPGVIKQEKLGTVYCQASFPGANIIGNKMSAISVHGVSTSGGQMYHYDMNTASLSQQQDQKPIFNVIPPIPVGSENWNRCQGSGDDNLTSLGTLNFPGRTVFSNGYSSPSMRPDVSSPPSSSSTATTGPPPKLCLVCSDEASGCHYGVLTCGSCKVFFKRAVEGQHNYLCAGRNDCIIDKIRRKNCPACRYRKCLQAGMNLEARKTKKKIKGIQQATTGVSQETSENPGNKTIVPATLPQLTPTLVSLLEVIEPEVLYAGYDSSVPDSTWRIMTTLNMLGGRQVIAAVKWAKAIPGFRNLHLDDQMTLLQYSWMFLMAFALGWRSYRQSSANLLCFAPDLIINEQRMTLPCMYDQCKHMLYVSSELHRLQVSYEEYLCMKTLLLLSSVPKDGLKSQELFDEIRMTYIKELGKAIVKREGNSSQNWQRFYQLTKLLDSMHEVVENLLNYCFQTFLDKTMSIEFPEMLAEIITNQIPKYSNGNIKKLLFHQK
Outline: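 Inhibition of glucocorticoid signalling is measured in HeLa cells with a GRE-controlled beta-lactamase reporter; cells are co-treated with compound and 5 nM dexamethasone (final) for 18 h before FRET substrate readout.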

SMILES | Potency
Cc1cc2c(s1)Nc1ccccc1N=C2N1CCN(C)CC1 | inactive
CC(=O)Oc1cc(C(C)C)c(OCCN(C)C)cc1C | inactive
CC(C)=CCCC(C)CCOC=O (stereo not drawn) | inactive
CC1(C)C(=O)N(Cl)C(=O)N1Br | inactive
CC1(O)CSC(C)(O)CS1 (stereo not drawn) | inactive
CCCCN1C[C@H](O)[C@@H](O)[C@H](O)[C@H]1CO | inactive
CC1=C2[C@H](/C=C(\C)C(=O)O)CC[C@@H](C)[C@H]2CC1 | inactive
CN1C(=O)CC(c2ccccc2)C1=O (stereo not drawn) | inactive
Cc1c(N)cccc1N | inactive
COc1ccc(Nc2ccc(OC)cc2)cc1 | inactive
CCOC(=O)CS | inactive
Oc1ccccc1F | inactive
O=C1Nc2ccc([N+](=O)[O-])cc2C1=O | inactive
